ssDAF12 agonist – activates DAF-12 receptor from parasite S. stercoralis; HEK293 ssDAF-12/GRIP1 lit1-tk-luc reporter, luminescence; % of 3 µM dafachronic acid response; actives 1% (n = 370,000); activation, % at 6.8 µM;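 active = activation above the mean over all tested compounds plus 3 SD, cut at about 0.9% in these data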;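 note: 0% = DMSO-only wells and 100% = 3 µM delta7-dafachronic acid wells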
DAX1 inh-1 – inhibitors of human orphan nuclear receptor DAX1 (NR0B1). inhibition, % at 6.75 µM. AID 504766. HEK293 Gal4-DAX1 luciferase reporter, luminescence. P51843. actives 0.99% (n = 340,000);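 active = inhibition above the mean over all tested compounds plus 3 SD, cut at about 4.2% in these data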;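 note: 0% = DAX1-transfected cells with DMSO and 100% = empty-vector control cells with DMSO; inhibition shows as a rise in luminescence from relieved DAX1 repression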
DAX1 inh-2 – DAX1 (NR0B1) inhibition, primary screen; HEK293T StAR-luciferase reporter, SF-1/DAX-1 repression relief; AID 652010; actives 1.1% (n = 370,000); inhibition, % at 6.8 µM;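 active = inhibition above the mean over all tested compounds plus 3 SD, cut at about 3.6% in these data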;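 note: 0% = DAX-1 cells with DMSO and 100% = cells lacking DAX-1 with DMSO; higher inhibition means more luminescence from relief of DAX-1 repression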
hgDAF-12 ag – activates the H. glycines DAF-12 receptor ligand-binding domain; HEK293 GAL4-hgDAF12 UAS-luciferase reporter, agonist luminescence; normalized to butyrate control; activation, % at 6.8 µM; actives 1.8% (n = 370,000);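 active = activation above a cutoff set at the mean of all screened compounds plus 3 SD, cut at about 10% in these data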;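 note: 0% = DMSO wells and 100% = sodium butyrate wells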
hcDAF12 agonist – activators of H. contortus DAF-12 nuclear receptor; HEK293 hcDAF-12 lit1-tk-luc reporter, luminescence; 0% DMSO, 100% Δ7-dafachronic acid; activation, % at 6.8 µM; actives 1.4% (n = 370,000); AID 652067;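 active = activation above the mean of all tested compounds plus 3 SD, cut at about 5.5% in these data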;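 note: 100% = response to 3 µM Δ7-dafachronic acid high control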
AHR act – activators of human aryl hydrocarbon receptor; P35869; actives 2.5% (n = 320,000); AHR-responsive luciferase reporter cells, luminescence; activation, % at 5 µM; in the data active = activation above about 47%;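 note: 0% = vehicle wells and 100% = reference agonist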
Target sequence (P35869 whole entry, looked up): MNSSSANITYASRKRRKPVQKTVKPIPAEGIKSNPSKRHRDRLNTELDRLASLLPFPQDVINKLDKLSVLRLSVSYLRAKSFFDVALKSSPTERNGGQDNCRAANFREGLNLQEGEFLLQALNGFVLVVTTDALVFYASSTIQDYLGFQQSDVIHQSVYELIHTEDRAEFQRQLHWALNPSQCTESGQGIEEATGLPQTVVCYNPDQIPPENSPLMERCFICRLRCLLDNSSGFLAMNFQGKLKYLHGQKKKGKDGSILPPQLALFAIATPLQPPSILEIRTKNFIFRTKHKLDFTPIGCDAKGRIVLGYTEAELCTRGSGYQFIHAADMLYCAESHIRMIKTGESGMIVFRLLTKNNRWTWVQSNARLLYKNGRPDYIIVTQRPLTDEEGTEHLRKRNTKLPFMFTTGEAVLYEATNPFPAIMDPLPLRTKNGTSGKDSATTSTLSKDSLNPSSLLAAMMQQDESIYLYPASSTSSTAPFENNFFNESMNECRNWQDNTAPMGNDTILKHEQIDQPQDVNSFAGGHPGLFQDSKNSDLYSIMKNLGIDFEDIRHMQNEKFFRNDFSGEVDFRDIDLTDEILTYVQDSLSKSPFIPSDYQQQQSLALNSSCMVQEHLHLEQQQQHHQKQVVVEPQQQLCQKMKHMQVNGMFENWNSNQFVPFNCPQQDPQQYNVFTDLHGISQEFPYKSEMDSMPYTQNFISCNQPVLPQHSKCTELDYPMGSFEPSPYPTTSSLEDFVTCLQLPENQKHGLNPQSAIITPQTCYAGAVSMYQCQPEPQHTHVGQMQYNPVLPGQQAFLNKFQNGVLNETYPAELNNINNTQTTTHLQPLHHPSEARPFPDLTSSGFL
Active calls of the source: *; · = not tested or not shown. Most compounds without a hit are left out; they make up all but 5.7% or so of the library.

SMILES | ssDAF12 agonist | DAX1 inh-1 | DAX1 inh-2 | hgDAF-12 ag | hcDAF12 agonist | AHR act
COc1ccc(/C=C2\SC(=O)N(CCNC(=O)CN3C(=O)NC4(CCCC4)C3=O)C2=O)cc1 | -0.4 | 1.6 | 4.2* | 5.2 | 1.7 | 1.6
O=C(CN1C(=O)c2cccc3cccc1c23)NCc1cccnc1 | · | 0.5 | · | · | · | 17.4
O=C1Cc2ccccc2C(=O)N1OCc1ccc(Cl)cc1 | 0.9* | -1.0 | 0.1 | -0.5 | 3.0 | 66.1*
CN(C)c1ccc(/C=C/C(=O)c2ccccc2O)cc1 | -0.3 | 5.8* | 2.0 | 10.6* | 0.7 | 9.0
Cc1ccc(-c2nc(Nc3ccc(N4CCOCC4)cc3)c3ccccc3n2)cc1 | -0.1 | · | 0.4 | 8.8 | 2.4 | 70.5*
COc1cc([N+](=O)[O-])ccc1NC(=O)CSc1nc2ccccc2n1-c1ccccc1 | -0.5 | · | -0.1 | -2.4 | 5.4 | 61.3*
O=C(CN1CCOCC1)NN1CC(=O)N(c2ccc(Cl)cc2)CC1=O | -1.3 | 5.6* | 0.1 | -0.5 | 0.3 | 0.4
CCOc1ccc(N(C)S(=O)(=O)c2ccc3[nH]cc(C(=O)NCC4CCCO4)c(=O)c3c2)cc1 (configuration not stated) | -0.7 | 0.6 | -0.3 | -3.0 | -0.9 | 56.4*
CC(C)C[C@H](N)C(=O)N1CCC(C(=O)N[C@H](C(=O)NCc2ccc(F)cc2)C(C)C)CC1 | -0.5 | 2.4 | -0.9 | 1.3 | -0.6 | 0.2
CSCC[C@H](NC(=O)Nc1ccc(S(N)(=O)=O)cc1)C(=O)O | -0.6 | -0.4 | -0.3 | 1.3 | -0.8 | 1.3
O=[N+]([O-])c1ccc(COn2nnc3ccccc32)cc1 | -1.2 | 0.7 | -0.6 | 2.0 | 0.0 | -7.4
Cc1ccc(C)n1-c1ccc(C(=O)NN)cc1 | -1.1 | -1.4 | 0.1 | -0.1 | 0.7 | 1.7
CC1(C)CC2(C)CC(=O)C1C(C(=O)O)C2C(=O)O (configuration not stated) | -1.2 | 1.5 | -1.0 | 0.6 | -0.1 | ·
O=C(Nc1ccc(N2C(=O)C3C4C=CC(C4)C3C2=O)cc1)Nc1cccnc1 (configuration not stated) | -1.2 | -0.3 | -0.6 | -1.7 | -0.3 | 3.6
Oc1ccc(/C=N/NC(=S)Nc2cccnc2)cc1O | -1.3 | -1.1 | 0.3 | -0.7 | -0.2 | 79.4*
Cc1ccc(NC(=S)N(CCN2CCCCC2)Cc2ccco2)cc1Cl | -1.7 | 0.4 | 0.4 | -1.0 | -2.1 | -0.5
Cc1cccc(-n2c(SC(C)C(=O)O)nc3sc4c(c3c2=O)CCCC4)c1 (configuration not stated) | -1.3 | -0.1 | 0.3 | 0.7 | 2.0 | 3.7
COC(=O)c1ccccc1NC(=O)CN1CCOCC1 | -1.2 | 3.1 | 0.8 | -1.1 | -0.2 | -0.1
CC(C)(C)Cc1c(-c2ccc(Cl)cc2)nc2ccc(Cl)cn12 | -0.6 | 2.6 | -0.5 | 2.3 | -2.6 | ·
CCCS(=O)(=O)NC(=O)C1(C)CCCN(C(=O)COc2ccccc2)C1 (configuration not stated) | -1.2 | · | -0.4 | -2.5 | 0.2 | ·
CCOC(=O)C1CCN(C(=O)c2cc3c(-c4ccc(OC)c(OC)c4)nn(C)c3s2)CC1 | · | -0.3 | · | · | · | -0.5
COc1cc(-c2cc(=O)c3ccc(O)cc3o2)cc(OC)c1OC | -0.8 | · | -1.3 | -2.8 | -2.8 | ·
C=CCn1c2ccccc2c2nnc(SCN3C(=O)c4ccccc4C3=O)nc21 | -1.2 | -0.8 | -0.1 | -0.1 | 0.5 | 78.3*
CCSc1nnc(NC(=O)CC)s1 | -0.9 | 1.1 | 0.2 | 0.1 | -1.9 | 1.9
CN(C)/C=N/c1cnc(C(=O)c2ccc(Cl)cc2)n1C | 0.2 | 3.0 | 2.9 | 12.3* | 6.4* | 4.0
SMILES | ssDAF12 agonist | DAX1 inh-1 | DAX1 inh-2 | hgDAF-12 ag | hcDAF12 agonist | AHR act
O=C(OCC(=O)N1CCN(c2ccccc2)CC1)c1ccc[n+]([O-])c1 | -1.1 | 0.8 | -1.3 | -0.8 | -0.8 | 1.0
N#CCC(=O)Nc1ccc(C(=O)OCC(=O)NCc2ccc3c(c2)OCO3)cc1 | -1.1 | 0.1 | 1.7 | 0.5 | -1.2 | 3.1
Cc1ccc(-n2nc3ccc(N)cc3n2)cc1Cl | 0.1 | 1.6 | 2.1 | 6.1 | 6.2* | 28.5
CC(=O)NC(c1ccccc1)c1nc(-c2ccc(F)c(Cl)c2)cs1 (configuration not stated) | -1.6 | · | -1.5 | -1.6 | -0.1 | ·
CC(C)C[C@@H](CN1CCC[C@@H]1CN1C(=S)NC[C@@H]1Cc1ccc(O)cc1)N1C[C@H](Cc2ccc(O)cc2)N(CC2CCCCC2)C1=S | -1.5 | · | 0.2 | -4.3 | -1.7 | ·
CSc1nc2ccc(NC(=O)C3=NNC(=O)CC3)cc2s1 | 0.2 | 1.2 | 2.3 | 7.4 | 5.6* | 18.6
CCCC(=O)Nc1ccc(C#Cc2ccccc2)cc1 | -1.0 | 0.7 | 1.6 | 12.4* | -0.7 | -8.6
Fc1ccc(-c2nc3c4ccccc4ccn3c2Cc2ccccc2)cc1 | 1.6* | 0.6 | -0.8 | 1.6 | 2.5 | ·
COc1cc(Cn2cc([C@]34C[C@H]5C(=O)N(C)CC(=O)N5[C@H]3N(S(=O)(=O)c3ccccc3)c3ccccc34)c3ccccc32)cc(OC)c1 | -0.8 | · | · | 8.1 | 1.6 | ·
Cc1ccc(/C=N\NC(=O)COc2ccc(C)cc2[N+](=O)[O-])cc1 | -1.4 | 7.0* | 0.3 | 1.1 | 0.0 | 8.2
CC(C)(C)NC(=O)NC(=O)COC(=O)c1cccc(S(=O)(=O)N2CCCCC2)c1 | -0.7 | -0.4 | -0.1 | 0.9 | -2.4 | 2.1
F[B-](F)(F)c1cc2ccccc2s1 | -0.8 | 0.3 | 0.0 | -4.0 | -1.2 | ·
Cc1cc(C(=O)CSc2nnnn2C)c(C)n1Cc1ccco1 | -0.1 | 1.8 | 0.8 | 11.7* | 3.1 | 8.8
Cn1ncc2c(Nc3ccc4ccccc4c3)ncnc21 | -1.6 | 2.4 | 2.1 | 12.5* | 1.9 | 23.8
c1cnc2c(OCc3cn4cccnc4n3)cccc2c1 | -1.6 | 1.9 | -0.1 | 1.2 | -0.3 | 70.8*
Nc1ccc2oc3ccccc3c2c1 | -0.2 | 0.9 | 0.6 | 9.7 | 6.1* | 19.8
Cc1cccc(NC(=O)CSc2nccn2C)c1 | -0.1 | 1.4 | 0.2 | -0.5 | 2.3 | 22.3
Cc1c(C)n(CCc2ccccc2)c2ncnc(NCCCO)c12 | -0.3 | 1.1 | 1.2 | 5.3 | 4.2 | 51.0*
c1cc2c3c(cccc3c1)NC1(CCC3(CC1)Nc1cccc4cccc(c14)N3)N2 | -1.0 | -1.4 | 0.0 | 6.1 | 0.7 | 48.9*
Cc1ccccc1C(=O)Oc1ccc2ccc(O)cc2c1 | -0.5 | 4.7* | 1.0 | 10.5* | 1.6 | 12.7
CCCNC(=O)[C@@H]1CCCN1C(=O)[C@@H]1Cc2ccccc2CN1 | -1.1 | -1.4 | -0.4 | 2.2 | -1.1 | 1.8
O=c1c2ccccc2nnn1-c1ccc(Br)cc1 | -0.9 | 0.0 | 0.7 | 4.8 | -0.4 | 117.2*
O=C(Nc1ccc(NC(=O)c2ccco2)cc1)c1ccco1 | -0.6 | -0.4 | 4.4* | 6.9 | 1.6 | -4.4
O=C(CNC(=S)N(Cc1ccccc1)Cc1cccs1)NCc1ccc(F)cc1 | -1.9 | -0.5 | -1.1 | -4.3 | 6.4* | ·
COc1ccc(S(=O)(=O)Nc2ccc(O)c3ccccc23)cc1 | -1.2 | 0.3 | -2.6 | -2.4 | 0.5 | 61.4*

From PubChem BioAssay
